Inconclusive results are not listed. The source made the active and inactive calls. Calls come from the whole dose curve; as a rule, active = well fitted cell-killing curve with a large enough effect; inconclusive = small, poorly fitted or top-dose-only effect; inactive = flat fitted curve, though single readings scatter.
test: PC3M Cytotoxicity Assay for Compounds that Inhibit the Perinuclear Compartment; conditions: PC3M-GFP viability, ATPLite luminescence, 24 h
Description: The perinucleolar compartment (PNC) is a non-membrane-bound nuclear subdomain that is associated with but structurally distinct from the nucleolus. The PNC is a heritable trait, in which the number of PNCs per cell in daughter cells often mimics that of their mother cells. The PNC is heterogeneous in shape, is stable through interphase, disassembles during mitosis, and reassembles in early G1. The PNC is concentrated with newly synthesized RNA polymerase III (pol III) RNAs (MRP RNA, RNAse P H1 RNA, hY RNAs[hY1, 2, 5], Alu RNA, and SRP [7SL] RNA) and RNA binding proteins (nucleolin, PTB, CUG-BP, KSRP, Raver1, Raver2, and Rod). […] Extensive in vitro studies have shown that the PNC is unique to tumor cells and preferentially forms in tumor cells derived from solid tissues. Examination of cancer cell lines from various origins and malignant capacities has shown that PNC prevalence correlates with the malignancy of tumors and has the potential to be developed as a pan-cancer prognostic marker. […] Although the PNC is associated with a DNA locus and a handful of components have been identified, much remains to be investigated regarding the structure and function of the PNC and its mechanistic link to cancer. We have previously shown that PNC prevalence reduction is a valid strategy to identify compounds that can be used to study the structure and function of the PNC. It is necessary, however, to create a screening platform that is able to test a large number of compounds in an automated fashion. Here we report the development and robustness of an automated whole-cell phenotypic image-based screening assay that is capable of identifying such compounds. We conducted a followup assay to measure the effect of the lead candidates on cell health by measuring ATP levels (ATPLite). The highly metastatic PC3M-GFP reporter cell line was used in this study. NIH Chemical Genomics Center [NCGC] NIH Molecular Libraries Probe Centers Network [MLPCN] MLPCN Grant: MH082371-01A2 Assay Submitter (PI): Sui Huang, Northwestern University, Feinberg School of Medicine, Cell and Molecular Biology, Chicago, Illinois.
1. Cells at a density of 75-90% confluency in T175 flasks were harvested using 7 ml TrypLE Express cell dissociation reagent. After dissociation (5 minutes room temperature incubation) 10 ml of complete media was added to the TrypLE/cell suspension. The liquid was transferred to a 50 ml Conical tube and cells were pelleted at 1000 RPM for 5 min. Supernatant was removed and cells were resuspended to a final density of 150-200 cells/ul in complete media. 2. Cells were plated in 5 ul volume (2000 cells/well) into 1536 well White solid bottom plates and allowed to recover and adhere at 37 C in a humidified 5% CO2 incubator for 4 hours. 3. After 4 hour incubation, compound libraries (23 nl of […] in columns 5-48) were transferred to the plates in duplicate using a 1536 well pintool. Camptothecin positive control (59 uM final) was added to column 2 and 1:3 dilutions of camptothecin was added to column 3. DMSO negative controls were present in columns 1 and 4. 4. After a 24 hour incubation in the 37 C incubator, all wells were treated with 3 ul of ATPLite reagent using a multidrop combi dispenser (ThermoFisher). Bubbles that formed during dispensing were removed by spinning the plates for 1 minutre at 1500 RPM on a table top centrifuge. 5. Luminescencent signal was detected on a Viewlux CCD based imager (PerkinElmer) with a clear filter and a 30 second integration time. The PC3M cell line stably expressing the PTB-GFP was provided by Sui Huang of Northwestern University. The media and cell culture reagents were purchased from Invitrogen (Carlsbad, CA), ATPLite came from PerkinElmer.

SMILES | Potency
N=c1c2c(-c3ccccc3)c(-c3ccccc3)n(Cc3ccccc3)c2ncn1CCCn1ccnc1 | 19.9 µM (active)
N=c1c2c(-c3ccccc3)c(-c3ccccc3)n(Cc3ccco3)c2ncn1CCO | 19.9 µM (active)
N=c1c2c(-c3ccccc3)c(-c3ccccc3)n(Cc3ccco3)c2ncn1Cc1ccccc1 | 19.9 µM (active)
N=c1c2c(-c3ccccc3)c(-c3ccccc3)n(Cc3ccco3)c2ncn1CCCn1ccnc1 | 25 µM (active)
N=c1c2c(-c3ccccc3)c(-c3ccccc3)n(Cc3ccco3)c2ncn1Cc1ccco1 | 19.9 µM (active)
CC(C)Cn1cnc2c(c(-c3ccccc3)c(-c3ccccc3)n2Cc2ccco2)c1=N | 19.9 µM (active)

— PubChem BioAssay AID540362 (National Center for Advancing Translational Sciences (NCATS), 2011)
